Screening data as filed in PubChem BioAssay.
F508del corr: CFTR F508del correction in bronchial cells. CFBE cells, YFP halide quenching; stimulated with forskolin plus potentiator P3; % fluorescence drop versus neutral controls. activity (quench increase), % at 7.58 µM. actives 0.36% (n = 350,000). AID 720511;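 active means mean added fluorescence quench of at least 8% versus neutral control, with both replicates also reaching 8%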;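 further: cells transiently co-express mutant CFTR-F508del with the halide-sensitive YFP; corrector assay measuring rescue of mutant channel to the surface after 24 h compound exposure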
PglD inh: inhibitors of Campylobacter jejuni PglD acetyltransferase; actives 0.098% (n = 360,000); inhibition, % at 12.5 µM; purified PglD enzyme, DTNB colorimetric CoA detection; in the data active means inhibition above about 16%, passing the limit was not always enough
ARNT TACC3 PPI: disruptors of human ARNT/TACC3 interaction; Q9Y6A5; AlphaScreen His-ARNT PAS-B/GST-TACC3 binding, luminescence; TACC3 fragment carries E629A point mutation; inhibition, % at 9.99 µM; actives 0.66% (n = 390,000); AID 623870;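 active means mean inhibition of replicates at least 50% and at least half of replicates each reaching 50%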;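 further: 0% = complete ARNT plus TACC3 wells and 100% = ARNT alone without TACC3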
C2C12 statin: protects C2C12 myotubes from simvastatin toxicity. ATP luminescence, 48 h; scaled: DMSO 0, geranylgeraniol control 100. rescue of ATP level, % at 7.49 µM. actives 0.78% (n = 330,000). AID 602340;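 active means mean ATP rescue above about 67%, or every replicate alone reaching that limit, limit read from the data, passing the limit was not always enough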;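 further: myotubes were challenged with 10 µM simvastatin during compound exposure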
Starred values were filed as active, the others as inactive; nt = no result shown; + = active, no number. Sampled rows, rich in hits. Any-hit rate of the full collection: about 1.4%.

SMILES	F508del corr	PglD inh	ARNT TACC3 PPI	C2C12 statin
Cc1noc(C)c1S(=O)(=O)N(C)C[C@@H]1OCCCC[C@H](C)Oc2ccc(NS(=O)(=O)c3cccs3)cc2C(=O)N([C@H](C)CO)C[C@H]1C	-1	-4	2	nt
COc1ccc2nc(/N=C/c3c(C)[nH]n(-c4ccc(C)cc4C)c3=O)sc2c1	nt	2	66*	nt
O=C(CCN1CCOCC1)c1ccccc1	-5	nt	0	0
CN1C(=O)C2(c3ccccc31)C1CCCC=C1C(C#N)=C(N)C2(C#N)C#N (configuration not stated)	nt	-2	2	155*
CC(C)=NNc1ncnc2nc[nH]c12	nt	nt	72*	nt
O=C(CCN1CCOCC1)NNC(=S)NC(=O)c1ccccc1	1	-2	48*	-6
COc1ccc(S(=O)(=O)Nc2ccc3c(c2)C(=O)N([C@H](C)CO)C[C@@H](C)[C@H](CN(C)C(=O)Nc2ccc(F)cc2)OCCCC[C@H](C)O3)cc1	-3	-1	-13	-17
Cc1cc(=O)n2[nH]c(=O)c(N=Nc3ccccc3)c2[nH]1	nt	-11	11	9
CC1CCC(NC(=O)COc2ccccc2C(N)=O)CC1 (configuration not stated)	nt	5	-1	-13
COn1c(-c2ccccc2)nc2c1CCc1c-2no[n+]1[O-]	nt	1	-6	89*
COc1cccc(C#Cc2ccc3c(c2)[C@H]2[C@H](CCN2S(=O)(=O)c2ccc(C)cc2)[C@H](CO)N3)c1	3	nt	nt	nt
COc1cc(/C=C2\SC(=Nc3ccc(O)cc3)NC2=O)cc(OC)c1O	2	nt	-3	nt
CCN1CCC[C@H]1CNC(=O)c1c(O)c(Cl)cc(Cl)c1OC	0	4	-3	-4
CCOC(=O)c1sc2nc(Cc3ccc(Cl)cc3)[nH]c(=S)c2c1C	12*	nt	nt	nt
CCCSC1=C(C#N)C(c2ccccc2C)CC(=O)N1 (configuration not stated)	nt	-3	5	134*
CCOC(=O)N1CCN(S(=O)(=O)c2ccc3[nH]cc(C(=O)O)c(=O)c3c2)CC1	nt	-6	2	97*
COCCNC(=O)C(=O)Nc1ccc(Br)cc1	nt	0	-11	-19
CO[C@H](CN(C)C(=O)c1cnccn1)[C@H](C)CN([C@@H](C)CO)S(=O)(=O)c1ccccc1	-1	-1	-13	2
CCCC(=O)Nc1ccc2c(c1)C(=O)N(C)[C@H]1CC[C@@H](CC(=O)NCc3ccccc3F)O[C@H]1CO2	0	0	1	-15
COc1ccc2c3c([nH]c2c1)[C@@H](CO)N(C(=O)Nc1ccccc1F)CC31CCN(C(=O)c2ccccc2F)CC1	1	nt	nt	nt
CC(=O)c1cccc(NC(=O)CN(c2cccc(F)c2)S(C)(=O)=O)c1	nt	3	9	111*
OCCN1CCN(C(=S)c2ccc(Cl)c(Cl)c2)CC1	nt	-2	66*	nt
O=C(NNC(=O)c1ccccn1)c1cccc([N+](=O)[O-])c1	0	nt	67*	nt
O=c1cc(-c2ccncc2)oc2ccccc12	nt	-1	0	115*
Cc1cccc(OCC(=O)NC(=S)NNC(=O)c2ccncc2)c1	4	0	56*	2
SMILES	F508del corr	PglD inh	ARNT TACC3 PPI	C2C12 statin
C[C@@H]1CN([C@@H](C)CO)C(=O)c2cc(NC(=O)NC3CCCCC3)ccc2O[C@@H](C)CCCCO[C@H]1CN(C)Cc1ccc(Cl)c(Cl)c1	-1	0	15	32
COc1ccc(CNCC(=O)Nc2ccccc2-n2cccc2)cc1	10*	nt	2	nt
COc1ccc2[nH]c(=O)c(CN(CCc3ccccc3)C(C)=O)cc2c1	nt	7	1	114*
COC(=O)c1scc(C)c1NC(=O)C1CCCCC1	nt	-5	24	83*
NS(=O)(=O)c1ccc(S(=O)(=O)N(CCc2ccccc2)Cc2ccccn2)cc1	8.4*	5	-2	-5
N/C(=N\OS(=O)(=O)c1ccccc1)c1ccccn1	nt	nt	65*	nt
CCC(CC)C(=O)NC12CC3CC(CC(C3)C1)C2	nt	-3	-3	89*
CCCC1(CCC)NC(=O)N(CC(=O)N2CCN(C(=O)c3ccco3)CC2)C1=O	nt	3	nt	98*
O=C(CSc1nc2[nH]ncc2c(=O)[nH]1)Nc1nccs1	0	nt	nt	nt
COC(=O)C(C)Sc1ncnc2c1c(-c1ccccc1)cn2-c1ccc(OC)cc1 (configuration not stated)	nt	5	49*	nt
CSC(=S)N/N=C/c1ccccc1	nt	-2	nt	87*
COc1ccc(/C=N/NC(=S)SC)cc1OC	nt	nt	1	nt
COc1cc([N+](=O)[O-])cc(/C=N/NC(=O)Cn2nccc2C)c1O	2	-5	71*	22
O=C(C[C@H]1CC[C@H](NC(=O)C2CCOCC2)[C@H](CO)O1)NCc1ccncc1	4	nt	nt	nt
CN(C)CCCNc1c2ccccc2nc2ccccc12	18*	-16	-7	18
Cc1ccc(C(=O)NNC(=S)NC(=O)COc2ccccc2)cc1	-2	nt	7	nt
C[C@H]1CN([C@@H](C)CO)C(=O)c2cccc(NS(C)(=O)=O)c2O[C@H]1CN(C)Cc1ccc(Cl)c(Cl)c1	3	9	13	30
C[C@H]1CN([C@@H](C)CO)C(=O)c2ccccc2-c2ccccc2CO[C@@H]1CN(C)C(=O)Nc1ccccc1	-1	0	5	7
CN(C)c1ccc(C=C2C(=O)OC(C)(C(C)(C)C)OC2=O)cc1 (configuration not stated)	nt	nt	+	0
CC[C@H]1CN2CCc3cc(OC)c(OC)cc3C2C[C@@H]1C[C@H]1NCCc2cc(OC)c(OC)cc21 (some centres not stated)	-10	1	31	81*
N#C/C(=C(/O)c1ccc(Br)s1)c1nc2ccccc2[nH]1	10.0*	6	-8	-120
CC(Oc1cccc(Br)c1)C(=O)NNC(=O)c1ccccn1 (configuration not stated)	nt	-4	nt	7
COc1ccc(NC(=O)Nc2ccc3c(c2)C(=O)N([C@H](C)CO)C[C@@H](C)[C@@H](CN(C)S(=O)(=O)c2ccc(F)cc2)O3)cc1	1	1	7	-19
COc1ccc(Cc2nnc(N/N=C/c3ccc(O)cc3O)[nH]c2=O)cc1OC	nt	nt	62.2*	nt
Cc1ccnc(NC(c2cccnc2)c2ccc3cccnc3c2O)c1 (configuration not stated)	1	nt	61*	nt
COc1cc(-c2noc(C)c2C#Cc2ccsc2)cc(OC)c1OC	11*	-5	-12	-54
C[C@@H]1CN([C@@H](C)CO)C(=O)Cc2cc(NC(=O)Nc3ccccc3)ccc2O[C@H]1CN(C)CC1CCCCC1	-3	-2	12	2
C[C@H](CO)N1C[C@H](C)[C@@H](CN(C)S(=O)(=O)c2cn(C)cn2)Oc2ccc(NC(=O)CCN3CCOCC3)cc2C1=O	-2	-2	-7	15
